Tests used:
Test in all cases: PBM binding z-score (relative to random genomic background probes); higher = stronger binding; sequences stand for … in GC…GCGATTGACAGCGTAGAATGAAGG
[1] = system: RARb homodimer (NR concentration 270 nM)
Summary of the method: (§1)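 Binding z-scores take random background probes as their reference. They come from custom Agilent 4×180K protein-binding microarrays incubated 1 h with ligand-free nuclear receptor dimers, with antibodies against each partner (one per run) detecting binding. Scanned fluorescence was regression-normalized.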

[2] = system: RARg:RXRa (NR concentration 270 nM, RXRa partner concentration 90 nM)
Summary of the method: as §1

[3] = system: RARg homodimer (NR concentration 270 nM)
Summary of the method: as §1

[4] = system: RXRa DBDmut IVT, anti-RXR (DBD mutation: RXRa K156A/R161A, NR concentration 90 nM)
Summary of the method: as §1

[5] = system: RXRa homodimer (NR concentration 180 nM)
Summary of the method: as §1

[6] = system: THRa:RXRa (NR concentration 90 nM, RXRa partner concentration 90 nM)
Summary of the method: as §1

[7] = system: THRa homodimer (NR concentration 90 nM)
Summary of the method: as §1

[8] = system: VDR homodimer (NR concentration 270 nM)
Summary of the method: as §1

| Sequence | PBM binding z-score [1] | PBM binding z-score [2] | PBM binding z-score [3] | PBM binding z-score [4] | PBM binding z-score [5] | PBM binding z-score [6] | PBM binding z-score [7] | PBM binding z-score [8] |
| --- | --- | --- | --- | --- | --- | --- | --- | --- |
| CCGACTGGGGCAGAAAGGTTACTATACCATCCGG | 1.91 | 1.26 | 1.23 | -0.158 | 1.3 | 0.534 | -0.377 | -0.181 |
| AGAATGAGGTTAAGATCATGGAAACAGAATACAT | 0.492 | 1.94 | 1.49 | 0.788 | 2.62 | 2.2 | 0.477 | 0.212 |
| TCAGACAGGTGAAGGTAACTCACGTACGCAGTCG | 0.616 | 0.706 | 0.586 | 1.3 | 0.939 | 0.624 | 0.0497 | -0.22 |
| TAGCCTAGGTCATGCGGGCCAGTATGGTGTCGGC | 2.86 | 4.2 | 4.58 | 0.269 | 3.23 | 2.96 | 1.07 | 0.682 |
| CCGACTGGGGCAAATGTTACCATACTCAGTACGA | 0.264 | 0.382 | 0.67 | 0.518 | 0.184 | -0.0523 | -0.199 | -0.144 |
| GCATATAGGTAATACAACGTGAAAGTCCGATTGT | -0.603 | 0.114 | 0.451 | 0.181 | 0.119 | -0.366 | -0.557 | -0.205 |
| GCTATTAGTTGAAAGGGCAACCGGATGATTCTCG | 2.11 | 1.41 | 1.33 | 0.824 | 1.22 | 0.688 | -0.119 | 0.228 |
| CAAACTAGGTTACCGGAAGGTCAAAGTCCGCATG | 4.55 | 6.15 | 4.19 | 0.838 | 4.64 | 3.68 | 1.66 | 2.56 |
| ACAGACAGGTGATGAAGGTAACTCCGGCTATCAT | 0.376 | 0.136 | 0.355 | -0.394 | 0.346 | 0.328 | 0.183 | -0.00954 |
| ATATGTAGGTTACATCCAGGTCATTCAGGCTATG | 3.23 | 3.8 | 2.4 | 1.19 | 2.91 | 4.23 | 3.46 | 2.88 |
| AGACTGAGGTTACCAAAGATCAGGGAAACGCTTG | 0.774 | 2 | 1.59 | 0.709 | 2.5 | 2.7 | 0.552 | 0.497 |
| TGTCGGAGGACACGAAAGGTCAGAGCTCGACATC | 4.55 | 4.97 | 5.76 | -0.334 | 4.22 | 3.78 | 1.3 | 1.38 |
| CCTACTGGGCCAAAAAGGGCATTGATGCCGATAA | 1.32 | 0.413 | 0.776 | -0.51 | 0.0736 | 0.26 | -0.987 | 0.107 |
| TCTGCTAGGTCACCGATGGTCAGCTAATCTGCTA | 3.6 | 4.74 | 5.73 | 0.891 | 3.28 | 3.48 | 1.23 | -0.0284 |
| GCTGCTACGTCAGGTTGGTCAGCTAACGGGTACG | -0.00672 | -0.503 | -0.278 | -0.049 | -0.469 | -0.38 | -0.55 | -0.226 |
| GCGACTGGGGCTTCAGCAGGTTACCATAACTTAA | 0.521 | -0.404 | -0.463 | -0.297 | 0.00147 | 0.733 | -0.0641 | -0.284 |
| TCATAAAGGTAAAGGTGAAAGTCGAACGATATGA | 1.86 | 2.14 | 2.08 | 1.06 | 2.73 | 1.73 | -0.454 | 0.0173 |
| GCTCGGAGGACAAGGTCCGAGCTTTGTCCGTAGA | 0.2 | -0.185 | 0.242 | -0.26 | -0.792 | 0.554 | -0.414 | -0.775 |
| CAAACTAGATCACGAAAGGTCAAAGTCGAATGAC | 4.84 | 5.87 | 5.31 | 1.47 | 6.64 | 3.96 | 1.07 | 2.71 |
| CCTTACGGGTCAGTCCAGGTTATAGCATCGGAGT | 2.69 | 3.23 | 3.53 | 0.751 | 2.55 | 4.66 | 0.627 | 1.12 |
| CCTACTGGGCCAAAAAGGTCATGGATGCCGATAA | 1.31 | 5 | 4.57 | 0.231 | 5.58 | 3.41 | 1.05 | 1.81 |
| CTCGAAAGGTCGTACTCAGGTGAGTATACCAAAC | 2.52 | 4.96 | 3.87 | 2.42 | 4.91 | 3.89 | 0.987 | 1.47 |
| CTCGAAAGGTCGGTTCAGGTGAGTATACGGATAA | 2.52 | 2.64 | 2.62 | 1.52 | 2.23 | 5.09 | 1.1 | 2.34 |
| ATTTCTAGGTAAGACTCAGTTCAGTGAAGAACGC | 0.518 | 0.801 | 0.283 | 0.956 | 0.351 | 0.941 | 0.851 | 2 |
| ATACCACGGTGATCGTGAGGTCGTTGATACTAAC | 1.47 | 0.858 | 0.379 | 0.514 | 1.1 | 2.65 | 2.42 | 2.44 |
| GCTGCTAGGTCAACTCATGGTCAGCTAAAGCTCG | 3.69 | 5.16 | 5.42 | 1.45 | 2.86 | 3.17 | 1.15 | 0.269 |
| CCTAGCAGGCCAGGGTCACTCAGGCATTTCGCTT | 2.73 | 2.77 | 2.03 | 0.226 | 3.07 | 2.58 | 0.878 | 1.07 |
| CCTTACGGGTCACTGACAGGTTATAGAATTTGGA | 3.22 | 5.81 | 4.95 | 1.92 | 5.1 | 3.02 | 0.45 | 0.936 |
